# According to PubChem BioAssay AID720697 (Broad Institute, 2013):
# Results with a measured potency or affinity are listed apart. Records with an inconclusive call do not appear. Activity calls are given as the source filed them.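 The calls were made as follows: active = signal loss with fitted half-maximal concentration at or below twice the top valid tested dose in every test run; inconclusive = runs disagree, flat 30 to 70% signal loss, or poor fit; inactive = all runs flat, opposite direction, or potency beyond limit.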
# Experiment: general mammalian cell viability loss – inhibitor set, cherry-pick, set 2, cytotoxicity control for miR-122 modulator project, dose response (AID 720697)
row,SMILES,outcome
1,COc1ccc2c(c1)c(CCN)c(C)n2Cc1ccccc1,inactive
2,COc1ccc(C2SCC(=O)Nc3c2c(=O)[nH]n3C2CCCCCC2)cc1 (configuration not stated),inactive
